Most compounds without a hit are left out; they make up all but 2.8% or so of the library.
SENP7 inh – SENP7 protease inhibitors, primary screen, biochemical, luminescence, uHTS; Sentrin-specific protease 7 (Homo sapiens), Q9BQF6; recombinant SENP7, Z-RLRGG-aminoluciferin luminescence, 40 min; inhibition, % at 5 µM; 330,000 compounds, 1.5% hits; AID 434973, 2010;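 active = inhibition above about 50% at the single test dose, limit read from the data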;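 also: plate controls were DMSO with enzyme for no effect and no enzyme buffer wells for full effect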
SENP6 block – SENP6 protease inhibitors, primary screen, biochemical, luminescence, uHTS; AID 2599, 2010; 330,000 compounds, 1.8% hits; inhibition, % at 10 µM; Recombinant SENP6 catalytic domain, aminoluciferin luminescence; Sentrin-specific protease 6 (Homo sapiens), Q9GZR1;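 active = inhibition above about 50% at the single tested dose, limit read from the data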;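 also: plate controls were DMSO wells with enzyme for no effect and DMSO wells lacking enzyme for full effect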
SENP8 block-1 – SENP8 protease inhibitors, primary screen, biochemical, luminescence; AID 2540, 2010; Sentrin-specific protease 8 (Homo sapiens), Q96LD8; 330,000 compounds, 1.2% hits; purified SENP8, Z-RLRGG-aminoluciferin cleavage; inhibition, % at 10 µM; in the data active = inhibition above about 50%
Target sequence (Q96LD8 whole entry, looked up): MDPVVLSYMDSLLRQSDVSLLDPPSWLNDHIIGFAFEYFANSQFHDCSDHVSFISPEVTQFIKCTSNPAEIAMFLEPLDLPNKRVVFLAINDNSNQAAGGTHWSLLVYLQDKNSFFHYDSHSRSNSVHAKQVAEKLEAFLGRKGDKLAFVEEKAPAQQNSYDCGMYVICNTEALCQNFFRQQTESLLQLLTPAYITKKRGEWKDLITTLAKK
HSP90 inh – HSP90 inhibitors, primary screen, cell lysate, luminescence. inhibition, % at 5.6 µM. Heat shock protein HSP 90 (rabbit reticulocyte lysate; luciferase refolding). 290,000 compounds, 0.91% hits. AID 1789, 2009. Rabbit reticulocyte lysate, luciferase refolding luminescence, 3 h;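 active = inhibition above the screen-wide mean plus 3 SD, computed separately per campaign, cut at about 16% in these data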;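 also: 0% = DMSO wells and 100% = 60 µM geldanamycin wells; inhibitors lower the luminescence because luciferase stays unfolded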
SENP8 block-2 – human SENP8 protease inhibitors, primary screen, biochemical, fluorescence, Nedd8 protein substrate, uHTS | recombinant SENP8 | inhibition, % at 20 µM | 360,000 compounds, 0.64% hits; in the data active = inhibition mostly above about 40%, no sharp cut-off; inactive = mostly below about 27%
HSP90 inh confirm – HSP90 inhibitors, confirmation, cell lysate, luminescence; shares compounds with HSP90 inh; rabbit reticulocyte lysate, luciferase refolding luminescence, 3 h; inhibition, % at 5.9 µM; 2,300 compounds, 64% hits; in the data active = inhibition above about 18%;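 also: 0% = vehicle wells and 100% = reference inhibitor wells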
FLuc counter – firefly luciferase inhibitors, HSP90 counter-screen, confirmation, artefact control for HSP90 inhibitor project, biochemical, luminescence, triplicate; shares compounds with HSP90 inh; purified native firefly luciferase; inhibition, % at 5.9 µM; 2,300 compounds, 48% hits;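 active = inhibition above the mean inhibition of all tested sample wells plus 3 SD, cut at about 10% in these data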;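 also: 0% = DMSO with luciferase and 100% = wells lacking luciferase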
SENP8 conf – SENP8 protease inhibitors, retest, confirmation, biochemical, luminescence, single concentration; shares compounds with SENP7 inh; inhibition, % at 12.5 µM; AID 488912, 2010; Recombinant SENP8, Z-RLRGG-aminoluciferin luminescence, 60 min; 6,200 compounds, 40% hits;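 active = mean inhibition across replicates above about 50%, limit read from the data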
SENP6 conf – SENP6 protease inhibitors, confirmation, biochemical, luminescence, single concentration. AID 488915, 2010. shares compounds with SENP7 inh. 6,200 compounds, 58% hits. recombinant SENP6, Z-RLRGG-aminoluciferin luminescence. inhibition, % at 12.5 µM
SENP7 conf – SENP7 protease inhibitors, retest, confirmation, biochemical, luminescence, single concentration | inhibition, % at 12.5 µM | recombinant SENP7, Z-RLRGG-aminoluciferin luminescence, 40 min | shares compounds with SENP7 inh | 6,200 compounds, 69% hits
Casp3 select – caspase-3 protease inhibitors, confirmation, selectivity assay for SENP inhibitor project, biochemical, single concentration. shares compounds with SENP7 inh. purified caspase-3, Z-DEVD-aminoluciferin luminescence, 60 min. inhibition, % at 12.5 µM. 6,200 compounds, 60% hits;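 active = mean inhibition above about 50%, limit read from the data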;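 also: plate controls were enzyme with DMSO for no effect and wells without caspase-3 for full effect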
Target sequence (P42574 28-227 limits assumed): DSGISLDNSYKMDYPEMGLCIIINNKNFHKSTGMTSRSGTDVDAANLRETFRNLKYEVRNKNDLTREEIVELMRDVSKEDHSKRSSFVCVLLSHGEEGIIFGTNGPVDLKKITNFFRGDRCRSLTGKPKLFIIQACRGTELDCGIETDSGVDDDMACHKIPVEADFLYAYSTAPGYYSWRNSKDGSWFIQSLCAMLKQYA
SENP luc ctr – interferes with luciferase luminescence in SENP counter-screen; shares compounds with SENP7 inh; Pre-incubated SENP8/Z-RLRGG-aminoluciferin, luciferase luminescence interference; inhibition, % at 12.5 µM; 6,200 compounds, 39% hits; AID 488919;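 active = mean inhibition above about 50% when retested at one dose, limit read from the data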;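 also: plate controls were DMSO wells with completed reaction for no effect and substrate without enzyme for full effect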
Active calls of the source: *; nt = not tested or not shown.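 The calls were made as follows, unless noted: active = mean inhibition above about 50% in the one-dose retest (limit read from the data); inactive = the rest.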

SMILES	SENP7 inh	SENP6 block	SENP8 block-1	HSP90 inh	SENP8 block-2	HSP90 inh confirm	FLuc counter	SENP8 conf	SENP6 conf	SENP7 conf	Casp3 select	SENP luc ctr
Cc1ccc(NC(=O)NC2(C(=O)NCc3ccccc3)CCCCC2)cc1	8	-12	2	3	1	nt	nt	nt	nt	nt	nt	nt
CSc1nc2ccc(NC(=O)c3ccc(=O)[nH]c3)cc2s1	6	6	-8	2	-4	nt	nt	nt	nt	nt	nt	nt
c1c2c(cc3sc(N4CCCCC4)nc13)OCO2	99*	101*	96*	25*	-9	59*	52*	97*	99*	103*	98*	95*
c1ccc(C2=Nc3ccccc3OC2)cc1	-10	-21	-9	6	-108	nt	nt	nt	nt	nt	nt	nt
CC(C)CCNC(=O)c1ccc(NC(=O)C2=CSCCO2)cc1	3	7	-5	-3	-5	nt	nt	nt	nt	nt	nt	nt
CN(C)c1ccc(N=Nc2ccc(C(=O)O)cc2)cc1	87*	93*	86*	31*	-22	53*	84*	89*	91*	101*	73*	58*
CCOC(=O)[C@]12CCCC=C1N(CCc1ccc(OC)c(OC)c1)C(=O)[C@H](CC(=O)NCc1ccccc1)C2	nt	nt	nt	nt	9	nt	nt	nt	nt	nt	nt	nt
Cc1cc(C(=O)COC(=O)c2ccccc2O)c(C)n1Cc1cccs1	95*	92*	93*	82*	-8	86*	84*	93*	98*	101*	93*	51*
CC(=O)Nc1cccc(-c2csc(Nc3ccccn3)n2)c1	92*	84*	79*	19*	4	9	-10	88*	87*	98*	68*	88*
CC1CCN(c2nc(-c3cccnc3)nc3scc(-c4ccccc4)c23)CC1	1	-2	4	0	-412	nt	nt	nt	nt	nt	nt	nt
CC(=O)Nc1ccc(NC2=C/C(=N/S(=O)(=O)c3cccs3)c3ccccc3C2=O)cc1	54*	93*	79*	55*	69*	67*	-8	90*	96*	85*	51*	2
Cc1ccccc1C(=O)Nc1ccc2c(c1)OCCO2	69*	63*	55*	43*	17	45*	34*	53*	52*	84*	85*	67*
Cc1nc(-c2ccc([N+](=O)[O-])cc2)sc1C(=O)O	97*	91*	92*	18*	-7	18*	-18	11	7	101*	97*	93*
COCC(C)n1c(C)cc(C(=O)COC(=O)c2n[nH]c3ccccc23)c1C (stereo unspecified)	30	55*	21	47*	16	48*	45*	48	42	67*	47	48
COCCNC(=O)CN(c1cc(Cl)ccc1OC)S(=O)(=O)c1ccc(C)c([N+](=O)[O-])c1	-5	8	-3	-3	0	nt	nt	nt	nt	nt	nt	nt
C/C(=N\Nc1nncc2ccccc12)c1ccc(C(C)(C)C)cc1	5	-5	-6	0	20	nt	nt	nt	nt	nt	nt	nt
CN(C)c1ccc(-c2nc3ccccc3n2C)cc1	96*	91*	89*	28*	-261	64*	53*	96*	98*	102*	98*	96*
Cc1cc(C)nc(Nc2nc(-c3ccccc3)cs2)n1	90*	74*	82*	28*	4	51*	37*	0	5	49	-4	-3
O=C(Nc1ccc(Nc2ccccc2)cc1)c1ccc(Cl)cc1	6	-7	-9	nt	1	nt	nt	nt	nt	nt	nt	nt
O=C(Nc1ccncc1)c1ccc2ccccc2c1	16	-14	-10	-2	17	nt	nt	nt	nt	nt	nt	nt
O=C(Nc1ccc(F)cc1)Nc1ccc2c(c1)CCC2	30	-9	-10	-4	0	nt	nt	nt	nt	nt	nt	nt
Cn1c(=O)[nH]c(=O)c2c1nc1n2CCCS1	-5	-11	-1	-1	8	nt	nt	nt	nt	nt	nt	nt
COc1ccc(C(=O)Nc2nnc(SCC(=O)NCc3ccco3)s2)c(OC)c1	52*	57*	20	43*	-67	62*	60*	-6	32	68*	59*	-1
CC(C)c1ccc(/C=N/Nc2ccc(C(=O)O)cc2)cc1	101*	98*	97*	61*	-101	90*	85*	99*	100*	103*	97*	99*
O=[N+]([O-])c1ccccc1COc1ccc(Cl)c2cccnc12	93*	83*	72*	21*	9	48*	32*	50*	52*	73*	74*	16
SMILES	SENP7 inh	SENP6 block	SENP8 block-1	HSP90 inh	SENP8 block-2	HSP90 inh confirm	FLuc counter	SENP8 conf	SENP6 conf	SENP7 conf	Casp3 select	SENP luc ctr
O=C(CN1C(=O)c2ccccc2S1(=O)=O)NCCSCc1cccc(Cl)c1	5	-8	7	4	14	nt	nt	nt	nt	nt	nt	nt
Cc1cc(C(=O)Nc2ccc(Cl)cc2)c(C)n1-c1ccccc1	91*	93*	89*	81*	7	81*	80*	91*	98*	102*	88*	30
Cc1ccccc1C(=O)NNC(=O)c1ccc(Br)cc1	-3	-14	-18	2	0	nt	nt	nt	nt	nt	nt	nt
Cc1ccc(-c2nc(-c3ccccn3)no2)cc1	99*	99*	98*	94*	27	98*	94*	4	101*	103*	100*	99*
CCn1ccc(C(=O)Nc2ccc3c(c2)CCC3)n1	59*	43	25	19*	10	30*	15*	44	45	81*	65*	57*
O=C(NCCCn1ccnc1)c1cn(-c2ccccc2)nc1-c1ccccc1	-7	-7	-4	-1	18	nt	nt	nt	nt	nt	nt	nt
